Bioassay records: PubChem BioAssay, National Center for Advancing Translational Sciences (NCATS)
Only some compounds are listed: those with a hit (about 19% of all), similar ones and a draw of the others.
SARS PLpro yeast: inhibitors of SARS-CoV papain-like protease in yeast; 330,000 tested, 0.19% active; Potency, µM (highest dose often 32.9 µM), for the others: top-dose activity, positive = growth rescue, most hits filed as activators; S. cerevisiae expressing SARS-CoV PLpro, growth rescue; AID 485353; calls by dose curve; further: potency means the concentration at half of the fitted maximal effect; 0% is about no effect; nearly all actives have a fitted effect of over 55% in size
Shiga toxin inh: blocks Shiga toxin action in Vero cells; 290,000 tested, 9.2% active; Vero cells, Shiga toxin protein synthesis inhibition reporter; AID 2315; inhibition, % at 38.7 µM; in the data active means inhibition mostly above about 28%, no sharp cut-off; inactive means mostly below about 43%; further: 0% is about no effect
CHX counter: counter-screen for Shiga toxin inhibitors: cycloheximide protein synthesis inhibition | max response, % | 300,000 tested, 12% active | cell reporter, cycloheximide protein synthesis inhibition counterscreen | AID 2314; in the data active means max response mostly above about 13%, no sharp cut-off; inactive means mostly below about 14%; further: read at 38.3 µM for the half of the compounds with a filed dose; 0% is about no effect
AMA1-RON2 inh: inhibitors of Plasmodium falciparum AMA1-RON2 interaction. AlphaScreen AMA1-biotinylated RON2 peptide binding. AID 720542. 360,000 tested, 0.2% active. Potency, µM (highest dose often 58.2 µM), inactives show top-dose activity change, negative = inhibition, usual class: inhibitors;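 further: potency means the concentration at half of the fitted maximal effect; 0% = vehicle wells and -100% = peptide control; nearly all actives have a fitted effect of over 45% in size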
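AMA1 (3D7) with his tag at 25 nM final met compounds first, then biotinylated RON2 peptide at 25 nM; detection used donor plus acceptor beads, 10 µg/mL apiece, read by AlphaScreen after 30 min at room temperature.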
Pf growth 96h: P. falciparum growth inhibition at 96 hours; 320,000 tested, 6.9% active; P. falciparum luciferase reporter growth, 96 h; AID 504834; Potency, µM (series often up to 28.7 µM), inactives show top-dose activity change, negative = inhibition, hits mostly inhibitors; further: potency means the concentration at half of the fitted maximal effect; on the % scale 0 is the no-effect control and ±100 the full control effect
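Delayed-death screen, second-generation endpoint: infected erythrocytes, 2% hematocrit, 0.05% parasitemia final; 96 hours at 37 C, 5% CO2; luciferase detection reagent; luminescence decrease equals reduced growth.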
Pf growth 48h: inhibits P. falciparum growth in the first generation, 48 h; P. falciparum luciferase growth in erythrocytes, 48 h; Potency, µM (titrated, usually from 28.7 µM), for the others: at the highest dose activity change, negative = inhibition, most hits filed as inhibitors; 310,000 tested, 5.9% active; AID 504832; further: potency means the concentration at half of the fitted maximal effect; on the % scale 0 is the no-effect control and ±100 the full control effect
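Luciferase-expressing P. falciparum in infected erythrocytes (2% hematocrit, 0.1% parasitemia final) in RPMI 1640/0.5% Albumax were exposed to compound for 48 hours at 37 C, 5% CO2; growth read as luminescence.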
Active calls of the source: *; [ ] = dose if it differs, or a comment. Unless noted, the call rests on the fitted dose curve; in most records, active means well fitted curve in the direction sought with a large enough effect; inconclusive means small, poorly fitted or top-dose-only effect, or another doubt; inactive means no such curve, though single readings can be large; an effect the other way counts as inactive or inconclusive.

For CCc1c(C)[nH]c2ccccc2c1=O the results were SARS PLpro yeast inconclusive, Shiga toxin inh -20, CHX counter -3, AMA1-RON2 inh 0%, Pf growth 96h 102% and Pf growth 48h 1.7µM*.
For O=C(COc1ccc2ccccc2c1)N1c2ccccc2Sc2ccccc21 the results were SARS PLpro yeast -8%, Shiga toxin inh 4, CHX counter 7, AMA1-RON2 inh 3%, Pf growth 96h 13µM* and Pf growth 48h inconclusive.
O=C(CSc1nc2ccccc2[nH]1)Nc1ccc(F)cc1 was read as SARS PLpro yeast -10%, Shiga toxin inh 3, CHX counter -6, AMA1-RON2 inh 6% and Pf growth 96h -8%.
`COc1ccc(CCNC(=O)Cn2nnc(C(=O)Nc3cc(C)ccc3C)c2N)cc1OC` gave SARS PLpro yeast -3%, Shiga toxin inh -6, CHX counter -10, AMA1-RON2 inh -8%, Pf growth 96h inconclusive and Pf growth 48h 8%.
For Cc1ccccc1CSCCNC(=O)c1ccccc1 the results were SARS PLpro yeast 2%, Shiga toxin inh 12, CHX counter 12, AMA1-RON2 inh 0%, Pf growth 96h 0% and Pf growth 48h 12µM*.
`CCOc1ccc2ccccc2c1/C=N/NC(=O)CNC(=O)Cc1ccccc1` gave SARS PLpro yeast 0%, Shiga toxin inh 13, CHX counter -1, AMA1-RON2 inh 0%, Pf growth 96h 5% and Pf growth 48h 25%.
`CC(OC(=O)c1ccccc1C(=O)N(C)Cc1ccccc1)C(=O)NC1(C#N)CCCCC1` (stereo not drawn) gave SARS PLpro yeast 1%, AMA1-RON2 inh -1%, Pf growth 96h inconclusive and Pf growth 48h 10µM*.
`Cc1cc(CNC[C@H]2O[C@@H](n3cnc4c(N)ncnc43)[C@H](O)[C@@H]2O)no1` gave AMA1-RON2 inh 6%.
Screening COc1cccc(CCN2CCC(CNS(=O)(=O)c3cc(-c4cc(C)no4)ccc3C)CC2)c1 returned SARS PLpro yeast 3%, Shiga toxin inh 25, CHX counter -4, AMA1-RON2 inh -17%, Pf growth 96h inconclusive and Pf growth 48h inconclusive.
For CCc1cc(=O)oc2cc(OC3CCCCC3=O)ccc12 (stereo not drawn) the results were SARS PLpro yeast 4%, Shiga toxin inh 22, CHX counter -2, AMA1-RON2 inh -12%, Pf growth 96h 27% and Pf growth 48h 37%.
Screening CCn1cc(/C=C(\NC(=O)c2ccc(OC)c(OC)c2)C(=O)NCCCN2CCOCC2)c2ccccc21 returned SARS PLpro yeast 2%, Shiga toxin inh -3, CHX counter -2, AMA1-RON2 inh 6%, Pf growth 96h inconclusive and Pf growth 48h 1%.
Screening CC/C(C)=N/Nc1cccc([N+](=O)[O-])c1 returned SARS PLpro yeast -82%, Shiga toxin inh -10, CHX counter -3, AMA1-RON2 inh -2%, Pf growth 96h -22% and Pf growth 48h 11%.
For COc1ccc(-c2csc(NC(=O)CSc3nc(C)cs3)n2)cc1 the results were AMA1-RON2 inh -21%.
`CCN(CC)C(=O)c1cc2c(=O)c3cc(F)ccc3oc2nc1C` gave SARS PLpro yeast 1%, Shiga toxin inh 64*, CHX counter 39*, AMA1-RON2 inh -10%, Pf growth 96h 23% and Pf growth 48h 51%.
`CC(=O)N1c2ccc(S(=O)(=O)NCCC(=O)N(C)Cc3ccccc3)cc2CC1C` (stereo not drawn) gave SARS PLpro yeast -7%, Shiga toxin inh 9, CHX counter -3, AMA1-RON2 inh -2%, Pf growth 96h 7.4µM* and Pf growth 48h 1%.
`COc1ccccc1CNC(=O)C1Cc2cc(S(=O)(=O)N3CCCC3)ccc2N1C(C)=O` (stereo not drawn) gave SARS PLpro yeast -1%, Shiga toxin inh 7, CHX counter 3, AMA1-RON2 inh 9%, Pf growth 96h 17% and Pf growth 48h inconclusive.
`COc1ccc(C(=O)NN2CCOCC2)cc1` gave SARS PLpro yeast -1%, Shiga toxin inh -7, CHX counter 2, AMA1-RON2 inh -14%, Pf growth 96h 42% and Pf growth 48h -1%.
